Cytotoxicity call data for 46 compounds are collected here from the antibiotic and cytotoxicity screens of Wong et al. (2023).

Structures are written as SMILES. The whole screen tested about 39,000 compounds, of which about 3,300 (8.5%) were called active. Many of the other results were omitted from the sample, so actives are more common in it than they were.

The test system of the experiment is HepG2. As to the kind of experiment: cytotoxicity call (relative viability < 0.9). Conditions: 10 µM.
For `C[C@@H]1CN([C@H](C)CO)C(=O)Cc2cc(NC(=O)CCC(F)(F)F)ccc2O[C@@H]1CN(C)S(=O)(=O)c1ccccc1`, the cytotoxicity call is “inactive”.

Regarding `CC(C)NC(=O)N(C)C[C@H]1Oc2ccc(NC(=O)Nc3ccc4c(c3)OCO4)cc2C(=O)N([C@H](C)CO)C[C@@H]1C`, the cytotoxicity call was “inactive”.

Take `C[C@@H]1CN([C@@H](C)CO)C(=O)c2cc(NC(=O)CCCN(C)C)ccc2O[C@@H](C)CCCCO[C@H]1CN(C)Cc1ccc(C(F)(F)F)cc1`: the cytotoxicity call was “inactive”.

Consider `C[C@H](CO)N1C[C@H](C)[C@@H](CN(C)S(=O)(=O)c2ccccc2F)Oc2ncc(C#Cc3ccncc3)cc2C1=O`, for which the cytotoxicity call is “inactive”.

Consider `COc1cc2nccc(Oc3ccc(NC(=O)c4cn(C(C)C)c(=O)n(-c5ccc(F)cc5)c4=O)cc3F)c2cc1OC`, for which the cytotoxicity call was “active”.

As to `C[C@@H]1CN([C@H](C)CO)C(=O)c2cc(C#CC3(O)CCCC3)cnc2O[C@@H]1CN(C)S(=O)(=O)c1ccc(F)cc1`, the cytotoxicity call was “inactive”.

Consider `O=C(C[C@@H]1CC[C@@H](NC(=O)c2cccnc2)[C@H](CO)O1)NCCN1CCCCC1`, for which the cytotoxicity call was “inactive”.

Consider `COc1ccc2c3c([nH]c2c1)[C@H](CO)N(C[C@]13CCN(CC1)Cc1ccccc1)C(=O)CN1CCOCC1`, for which the cytotoxicity call was “active”.

For the compound `C[C@@H]1CN([C@@H](C)CO)C(=O)c2cc(NC(=O)CCCCCC(=O)Nc3ccccc3N)ccc2O[C@H]1CN(C)Cc1ccc(C(F)(F)F)cc1`, the cytotoxicity call was “inactive”.

Regarding `C[C@@H]1CCCCO[C@H](CN(C)C(=O)Nc2cccc3ccccc23)[C@H](C)CN([C@@H](C)CO)C(=O)c2cc(NC(=O)CCC(F)(F)F)ccc2O1`, the cytotoxicity call is “inactive”.

`Cc1ccc(S(=O)(=O)N(C)C[C@@H]2Oc3ccc(NC(=O)C4CC4)cc3C(=O)N([C@@H](C)CO)C[C@H]2C)cc1`: the cytotoxicity call is “active”.

`C[C@@H]1CN([C@H](C)CO)C(=O)c2cccc(NS(=O)(=O)c3ccc(Cl)cc3)c2O[C@@H]1CN(C)C(=O)Nc1ccc(C(F)(F)F)cc1`: the cytotoxicity call is “active”.

Turning to `CC(C)c1c(O)ccc2c1CCC1C(C)(C=O)CCCC21C` (stereo unspecified), the cytotoxicity call is “inactive”.

With `O=C(N/N=C/[C@H](O)[C@@H](O)[C@@H](O)[C@H](O)C(=O)O)c1ccccn1`, the cytotoxicity call is “inactive”.

With `COc1ccc(CN2CCN(C(c3ccc(F)cc3)c3ccc(F)cc3)CC2)c(OC)c1OC.Cl`, the cytotoxicity call is “active”.

Regarding `CCCC#Cc1cnc2c(c1)C(=O)N([C@@H](C)CO)C[C@@H](C)[C@H](CN(C)C(=O)c1ccc3c(c1)OCO3)O2`, the cytotoxicity call was “inactive”.

Turning to `C[C@H](CO)N1C[C@H](C)[C@H](CN(C)C(=O)Nc2ccc(F)cc2)OCCCC[C@H](C)Oc2ccc(NC(=O)c3ccncc3)cc2C1=O`, the cytotoxicity call was “inactive”.

Turning to `C[C@H](CO)N1C[C@H](C)[C@@H](CN(C)Cc2ccc(-c3ccccc3)cc2)Oc2c(NS(=O)(=O)c3ccc(F)cc3)cccc2C1=O`, the cytotoxicity call is “active”.

As for `C[C@H]1CN([C@@H](C)CO)C(=O)Cc2cc(NS(=O)(=O)c3cccs3)ccc2O[C@H]1CN(C)Cc1ccncc1`, the cytotoxicity call is “inactive”.

`C[C@H](CO)N1C[C@H](C)[C@H](CN(C)S(=O)(=O)c2ccc(F)cc2)Oc2ccc(NS(C)(=O)=O)cc2C1=O`: the cytotoxicity call was “inactive”.

On to `COc1ccc2c3c([nH]c2c1)[C@@H](CO)N(C[C@]13CCN(CC1)C(=O)Nc1ccccc1)C(=O)Nc1ccc(cc1)F`, for which the cytotoxicity call was “inactive”.

`CC(C)C(=O)Oc1ccc(CO)cc1C(CCN(C(C)C)C(C)C)c1ccccc1.O=C(O)C=CC(=O)O` (stereo unspecified): the cytotoxicity call was “active”.

In the case of `C[C@H]1CCCCO[C@H](CN(C)S(=O)(=O)c2cn(C)cn2)[C@@H](C)CN([C@@H](C)CO)C(=O)c2cc(NS(=O)(=O)c3cccs3)ccc2O1`, the cytotoxicity call is “inactive”.

For `C[C@H](CO)N1C[C@H](C)[C@H](CN(C)S(=O)(=O)c2ccc(Cl)cc2)Oc2ccc(N(C)C)cc2CC1=O`, the cytotoxicity call is “active”.

On to `COc1ccc(CN(C)C[C@H]2OCCCC[C@H](C)Oc3ccc(NS(=O)(=O)c4ccc(C)cc4)cc3C(=O)N([C@H](C)CO)C[C@H]2C)cc1`, for which the cytotoxicity call is “inactive”.

Turning to `C[C@@H]1CN([C@@H](C)CO)C(=O)c2cccc(NC(=O)c3ccncc3)c2O[C@@H]1CN(C)S(=O)(=O)c1ccccc1`, the cytotoxicity call was “active”.

Turning to `COc1ccc(-c2coc3cc(O)ccc3c2=O)c(O)c1O`, the cytotoxicity call is “inactive”.

For `CC(C)NC(=O)Nc1cccc2c1O[C@H](CN(C)S(=O)(=O)c1ccc(Cl)cc1)[C@@H](C)CN([C@@H](C)CO)C2=O`, the cytotoxicity call is “inactive”.

On to `Cc1noc(C)c1S(=O)(=O)Nc1ccc2c(c1)C(=O)N([C@H](C)CO)C[C@H](C)[C@@H](CN(C)S(C)(=O)=O)OCCCC[C@@H](C)O2`, for which the cytotoxicity call is “inactive”.

Regarding `C[C@@H]1CCCCO[C@@H](CN(C)C)[C@H](C)CN([C@@H](C)CO)C(=O)c2cc(NC(=O)Nc3cccc4ccccc34)ccc2O1`, the cytotoxicity call is “inactive”.

For the compound `C[C@@H]1CN([C@@H](C)CO)C(=O)c2cc(NC(=O)NC3CCCCC3)ccc2O[C@@H](C)CCCCO[C@H]1CN(C)Cc1ccc(C(F)(F)F)cc1`, the cytotoxicity call is “active”.

In the case of `C[C@H](CO)N1C[C@H](C)[C@H](CN(C)CC2CC2)Oc2ccc(NS(=O)(=O)c3ccccc3)cc2CC1=O`, the cytotoxicity call is “inactive”.

In the case of `COc1nonc1NC(C)=O`, the cytotoxicity call is “inactive”.

For `O=C(C[C@@H]1CC=CCCC(=O)OC[C@@H](Cc2c[nH]c3ccccc23)NC1=O)N[C@@H](CO)Cc1ccccc1`, the cytotoxicity call was “inactive”.

In the case of `C[C@H](CO)N1C[C@H](C)[C@H](CN(C)S(=O)(=O)c2cn(C)cn2)Oc2ccc(NC(=O)CCCN(C)C)cc2CC1=O`, the cytotoxicity call was “inactive”.

For the compound `N#C[C@@H]1C(=O)NC(=O)[C@@H](C#N)C12CCCC2`, the cytotoxicity call was “inactive”.

As for `Nc1nc(=O)c2[nH]c(=O)c(=O)[nH]c2[nH]1`, the cytotoxicity call is “inactive”.

With `C[C@H](CO)N1C[C@H](C)[C@@H](CN(C)Cc2ccc(Oc3ccccc3)cc2)Oc2ccc(NC(=O)Cc3ccccc3)cc2CC1=O`, the cytotoxicity call is “inactive”.

In the case of `O=C(C[C@@H]1CC[C@@H]2[C@H](COC[C@@H](O)CN2Cc2cc(F)ccc2F)O1)N[C@H]1CCN(Cc2ccccc2)C1`, the cytotoxicity call was “inactive”.

`C[C@H](CO)N1C[C@H](C)[C@@H](CN(C)Cc2ccc(C(F)(F)F)cc2)Oc2c(NC(=O)c3ccc(-c4nccs4)cc3)cccc2C1=O`: the cytotoxicity call is “inactive”.

With `C[C@@H]1CCCCO[C@H](CN(C)Cc2ccncc2)[C@H](C)CN([C@H](C)CO)C(=O)c2cc(NS(=O)(=O)c3ccc(Cl)cc3)ccc2O1`, the cytotoxicity call is “inactive”.

Consider `COc1ccc(NC(=O)N2C[C@@H](O)COC[C@@H]3O[C@@H](CC(=O)NCc4ccccc4OC)CC[C@H]32)cc1`, for which the cytotoxicity call is “inactive”.

For `C[C@@H]1CN([C@H](C)CO)C(=O)Cc2cc(NC(=O)Cc3ccccc3)ccc2O[C@H]1CN(C)S(=O)(=O)c1ccc(F)cc1`, the cytotoxicity call is “inactive”.

On to `Cc1ccc(S(=O)(=O)N(C)C[C@H]2Oc3ccc(N(C)C)cc3CC(=O)N([C@@H](C)CO)C[C@H]2C)cc1`, for which the cytotoxicity call is “inactive”.

Consider `C[C@@H]1CN([C@H](C)CO)S(=O)(=O)c2ccc(C#Cc3ccncc3)cc2O[C@H]1CN(C)S(=O)(=O)c1ccc(F)cc1`, for which the cytotoxicity call was “active”.

`O=C(N[C@H](c1ccc(F)cc1)c1ccc2ccccc2n1)C1CCN(Cc2ccc3ccccc3n2)CC1`: the cytotoxicity call is “inactive”.
